High-throughput results as filed in PubChem.
Compounds with a hit are over-represented: about 1.4% of the library has one in this group of screens.
p53 reactivation: qHTS assay for re-activators of p53 using a Luc reporter; H1299 p53-A138V BP100-luciferase reporter, luminescence, 24 h; Potency, µM (top dose mostly 92.2 µM), for inactives: at the top dose activity change, positive = activation, usual class: activators; actives 0.063% (n = 320,000); AID 504706, 2011; further: potency means the concentration at half of the fitted maximal effect; % of control where 0% means no effect; nearly all actives have a fitted effect of over 45% in size
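p53-null H1299 cells stably carrying temperature-sensitive p53-A138V and a BP100-luciferase reporter were pinned with compounds (4-point, 1:5 series) and held 24 hrs at 37 deg C. Luminescence was read 10 min after detection reagent.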
KCNH2 3.1 inh: qHTS for Inhibitors of KCHN2 3.1: Mutant qHTS | activity change, % (tested at about 1.8 µM) | AID 720553, 2013 | U2OS KCNH2 3.1, thallium flux FluxOr; stronger effect = lower value | actives 0.95% (n = 340,000) | Potassium voltage-gated channel subfamily H member 2, brain isoform KCNH2 3.1 (human);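 active means maximum activity change below -70%; inconclusive means maximum activity change from -70% to -50%; inactive means maximum activity change above -50%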;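 further: thallium influx rate constant from kinetic fluorescence after stimulation buffer; on the % scale 0 is the no-effect control and ±100 the full control effect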
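Thallium flux read-out: FluxOr dye with Red40 quencher in HBSS/HEPES, 45 min at RT. Rate constants from kinetic reads were normalized to positive and negative DMSO controls. Cells: U2OS virally expressing the 3.1 isoform.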
ASM inhibitor: Inhibitors of Secretory Acid Sphingomyelinase (S-ASM): qHTS; Sphingomyelin phosphodiesterase (Homo sapiens), P17405; placental ASM, HMU-PC fluorogenic substrate, 60 min; Potency, µM (doses to about 57.5 µM), without a hit: at the highest dose activity change, negative = inhibition, hits mostly inhibitors; actives 0.006% (n = 340,000); AID 504937, 2011; further: potency means the concentration at half of the fitted maximal effect
Target sequence (P17405 47-631 limits assumed): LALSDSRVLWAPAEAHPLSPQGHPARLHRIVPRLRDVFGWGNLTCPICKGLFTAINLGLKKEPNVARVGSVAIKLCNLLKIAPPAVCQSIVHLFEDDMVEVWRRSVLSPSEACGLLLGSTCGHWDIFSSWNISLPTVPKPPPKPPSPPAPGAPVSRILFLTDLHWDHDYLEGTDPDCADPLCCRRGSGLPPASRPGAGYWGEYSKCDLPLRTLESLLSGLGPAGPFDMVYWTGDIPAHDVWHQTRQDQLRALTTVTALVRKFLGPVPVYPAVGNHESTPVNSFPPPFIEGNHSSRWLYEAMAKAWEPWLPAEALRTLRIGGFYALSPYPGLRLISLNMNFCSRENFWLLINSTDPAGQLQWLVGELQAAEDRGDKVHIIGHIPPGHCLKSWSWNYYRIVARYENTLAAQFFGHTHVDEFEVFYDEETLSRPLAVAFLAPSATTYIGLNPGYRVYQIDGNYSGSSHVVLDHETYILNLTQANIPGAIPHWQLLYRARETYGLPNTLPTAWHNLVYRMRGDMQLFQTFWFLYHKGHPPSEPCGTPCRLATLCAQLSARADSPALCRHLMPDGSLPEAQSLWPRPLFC
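qHTS format. ASM enzyme prepared from human placenta hydrolyses the fluorogenic substrate HMU-PC0 (9 uM final) over 60 min at 37 °C after a 10 min compound preincubation.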
Mm-Cpn inhibitor: Inhibitors of TCP-1 ring complex (TRiC) of Methanococcus maripaludis (MmCpn): qHTS. Chaperonin Mm-Cpn (Methanococcus maripaludis). purified Mm-Cpn ATPase, ADP Transcreener TR-FRET. Potency, µM (doses to about 76.9 µM), for the others: at the highest dose activity, negative = inhibition, usual class: inhibitors. actives 0.031% (n = 330,000). AID 504842, 2011; further: potency means the concentration at half of the fitted maximal effect; on the % scale 0 is the no-effect control and ±100 the full control effect; nearly all actives have a fitted effect of over 80% in size
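TR-FRET (320 nm excitation; 590 and 665 nm emission) reports ADP made from 10 uM ATP by 25 nM enzyme; compounds were preincubated 10 min, reaction run 30 min, both at 37°C.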
hERG WT inh: qHTS for Inhibitors of KCHN2 3.1: Wildtype qHTS; Voltage-gated inwardly rectifying potassium channel KCNH2 (Homo sapiens), Q12809; U2OS, BacMam KCNH2, thallium flux FluxOr; stronger effect = lower value; activity change, % at 1.84 µM; actives 0.37% (n = 340,000); AID 720551, 2013;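 active means maximum activity change below -70%; inconclusive means maximum activity change between -70% and -50%; inactive means maximum activity change above -50%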; further: on the % scale 0 is the no-effect control and ±100 the full control effect
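U2OS cells were transduced with wild-type KCNH2 virus (2.03 x 10^8 / mL) for 4 h at room temperature, then cultured overnight at 37 C. Thallium flux was read with FluxOr dye. Rate constants were normalized to DMSO controls.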
uPA surface inh: qHTS for Inhibitors of Cell Surface uPA Generation | cell surface uPA generation assay, qHTS | Potency, µM (titrated, usually from 38.3 µM), for the others: at the highest dose activity change, negative = inhibition, hits mostly inhibitors | actives 0.31% (n = 330,000); active means well fitted inhibition curve with a large enough effect; inconclusive means small, poorly fitted or top-dose-only effect; inactive means no such curve, though single readings can be large or run the other way; tested in mouse RAW 264.7 cells; further: potency means the concentration at half of the fitted maximal effect; on the % scale 0 is the no-effect control and ±100 the full control effect; nearly all actives have a fitted effect of over 55% in size
Starred values were filed as active, the others as inactive; ? = inconclusive; nt = no result shown. Unless noted, the call rests on the fitted dose curve; in most records, active means well fitted curve in the direction sought with a large enough effect; inconclusive means small, poorly fitted or top-dose-only effect, or another doubt; inactive means no such curve, though single readings can be large; an effect the other way counts as inactive or inconclusive.

SMILES	p53 reactivation	KCNH2 3.1 inh	ASM inhibitor	Mm-Cpn inhibitor	hERG WT inh	uPA surface inh
Cc1[nH]c2ccc(C(=O)NCCCN3CCCC3)cc2c1C	-2%	5	2%	-1%	7	1%
CCOC(=O)C1(Cc2cccc(OC)c2)CCCN(Cc2cc(OC)c(O)c(OC)c2)C1 (stereo not given)	4%	-193*	0%	-3%	-134*	8%
CCOc1cc(C(=O)N=c2sccn2C)cc(Br)c1OC	-2%	0	1%	1%	18	7%
CC(C)N1C(=O)/C(=C\c2nc3ccccc3c(=O)[nH]2)c2ccccc21	0%	2	32µM*	-8%	29	-12%
COc1ccc(S(=O)(=O)Cc2ccc(C(=O)N3CCN(c4cccc(C)c4C)CC3)o2)cc1	-7%	-1	-7%	1%	1	?
Cc1ccc2c(c1)-n1c(nc3cc(Cl)ccc3c1=O)C(Cc1ccccc1)NC2=O (stereo not given)	-6%	nt	nt	0%	nt	nt
COc1ccccc1C(=O)Nc1ccc(-c2nnc(SCC(=O)O)n2C)cc1	-5%	0	11%	0%	13	2%
CC1(C)Cc2c(cnn2-c2ccccc2)C(NC(=O)c2ccoc2)C1 (stereo not given)	-1%	-41	-1%	-1%	?	-3%
Cc1ccc(NN2C(=O)C=C(c3ccccc3)C2=O)cc1	-10%	-5	0%	-4%	-4	-13%
CCOC(=O)N(C)C[C@@H]1OCc2cnnn2CCCC(=O)N([C@H](C)CO)C[C@H]1C	nt	-5	nt	nt	-4	nt
O=C(COC(=O)/C=C/c1ccc([N+](=O)[O-])cc1)NC(c1ccccc1)c1ccccc1	-9%	-11	3%	-12%	-133*	-2%
Cc1ccc2oc(=O)cc(CN3CCN(C/C=C/c4ccccc4)CC3)c2c1	-6%	-102*	-1%	1%	-7	0%
CC(=O)Nc1ccc(S(=O)(=O)NC2(c3ccccc3)C(=O)N(C)C(=O)N(C)C2=O)cc1	nt	3	2%	nt	8	-1%
C/C(=N\NC(=O)c1cccc(S(=O)(=O)N2CCCC2)c1)c1ccc(C)cc1	-9%	4	1%	0%	3	-2%
COc1ccc(NC(=O)[C@H](C)NS(=O)(=O)c2ccc(NC(C)=O)cc2)cc1Cl	nt	1	nt	nt	-6	nt
FC(F)(F)c1cccc(CN2CCC(c3cc(-c4cccs4)n[nH]3)CC2)c1	9%	-39	6%	1%	9	-13%
CCOC(=O)c1nnn(CC(=O)N2N=C(c3ccc(Cl)cc3)CC2c2ccccc2)c1C(=O)OCC (stereo not given)	4%	-71*	-14%	-12%	-12	1%
CC(=O)N1CCN(c2ccc(NCc3ccc(-c4cccc(Cl)c4)o3)cc2)CC1	0%	nt	33%	-1%	nt	-26%
O=C(Cc1ccccc1)NNC(=O)c1ccc(NC(=O)c2ccccc2)cc1	-1%	9	-2%	-1%	3	4%
COc1ccc(-n2c(SCC(=O)NCC3CCCO3)nc3ccccc3c2=O)cc1Cl (stereo not given)	nt	1	nt	nt	15	nt
O=C(CCn1c(=O)c2sccc2n(CC(=O)NCc2ccco2)c1=O)NCc1ccccc1	-13%	3	-1%	-3%	-254*	1%
O=C(COC(=O)c1ccco1)Nc1cccc(S(=O)(=O)N2CCOCC2)c1	nt	2	nt	nt	-5	nt
COc1ccc(C)cc1-n1nnnc1SCC1CCCO1 (stereo not given)	-1%	2	-1%	2%	-107*	3%
Cc1cc(Br)ccc1NC(=O)CN1C(=O)C2CC=CCC2C1=O (stereo not given)	7%	1	-2%	2%	0	-8%
O=S(=O)(Cc1ccccc1Cl)c1ncn[nH]1	1%	-156*	-1%	1%	-130*	-3%
SMILES	p53 reactivation	KCNH2 3.1 inh	ASM inhibitor	Mm-Cpn inhibitor	hERG WT inh	uPA surface inh
Cc1c(Cl)cccc1NC(=O)c1cc(-c2ccccc2O)n[nH]1	30%	-103*	-14%	1%	-22	-3%
O=C1CCN(CCc2ccccc2)CCN1[C@H](CSc1ccc(Br)cc1)c1ccccc1	24%	-113*	-16%	-7%	-170*	5%
O=C(Cn1cc(COc2ccc3ccc(=O)oc3c2)nn1)c1ccc(O)cc1	nt	12	11%	nt	6	-6%
CN(C(=O)c1cc([N+](=O)[O-])ccc1N1CCCC1)C1CCCCC1	-45%	-10	-11%	0%	-16	-5%
CCC(=O)Nc1cccc(-c2nnc(SCC(=O)c3ccccc3)n2C)c1	15%	-91*	3%	-1%	0	-2%
Cc1ccc(C(=O)NCC(=O)OCc2csc(-c3ccccc3)n2)cc1	15%	3	-2%	-4%	-2	2%
CNS(=O)(=O)c1cc2c3c(cccc3c1)C(=O)NC2=O	-2%	11	0%	-2%	0	7.1µM*
CSc1nc(-c2ccccc2)c(C#N)c(=O)[nH]1	2%	-4	1%	-5%	4	1%
OCCCn1c(CCNc2nc(-c3ccc(F)cc3)cs2)nc2cc(C(F)(F)F)ccc21	nt	-123*	-22%	nt	17	-6%
CCc1ccccc1N(C)S(=O)(=O)c1ccc2[nH]cc(C(=O)N3CCc4ccccc43)c(=O)c2c1	0%	-85*	-1%	-4%	-24	4%
O=C(C[C@@H]1C/C=C/CC[C@@H](Cc2ccc(F)cc2)C(=O)OC[C@H](Cc2ccccc2)NC1=O)N[C@H](CO)Cc1ccccc1	6%	-1	-3%	-1%	-1	-26%
COc1ccc(C(C)=O)cc1CSc1nnc(Nc2ccccc2C)s1	-10%	-117*	-7%	-19%	17	-1%
O=C(CNC(=S)N(CCCN1CCOCC1)Cc1cccs1)NCc1ccccc1Cl	-5%	-123*	5%	-2%	-113*	-19%
N#C/C(=C/c1ccc(-c2ccc(S(=O)(=O)N3CCOCC3)cc2)o1)C(=O)NC1CC1	nt	10	17%	nt	-80*	-3%
CN(CCCNC(=O)c1cc2c(Cl)nc3ccccc3c2s1)Cc1ccccc1	19%	nt	-8%	2%	-307*	-8%
COc1ccc(C(=O)O)cc1S(=O)(=O)NCc1ccccn1	4%	18	5%	1%	1	5%
CCOc1cc(S(=O)(=O)N2CCN(c3ccc(F)cc3)CC2)c(OCC)cc1-n1cnnn1	2%	-79*	0%	1%	-76*	-6%
